Screening results as filed in PubChem.
Hits are enriched below; roughly 2.4% of the tested compounds scored in any of these assays.
STAT3 inh-1 – IL-6 driven STAT3 reporter inhibitors, primary screen, U3A cells, luciferase, luminescence, MLSCN library; IL-6 STAT3-luciferase reporter; host cell line lacks STAT1; inhibition, % at 5.5 µM; actives 0.89% (n = 190,000); AID 862, 2007;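 active = inhibition above the mean inhibition across all screened compounds plus 3 SD, cut at about 44% in these data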;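 note: 0% = DMSO only wells and 100% = 100 µM nifuroxazide control wells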
HSP90 inh – HSP90 inhibitors, primary screen, cell lysate, luminescence | Heat shock protein HSP 90 (rabbit reticulocyte lysate; luciferase refolding) | Rabbit reticulocyte lysate, luciferase refolding luminescence, 3 h | inhibition, % at 5.6 µM | AID 1789, 2009 | actives 0.91% (n = 290,000);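 active = inhibition above the screen-wide mean plus 3 SD, computed separately per campaign, cut at about 16% in these data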;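 note: 0% = DMSO wells and 100% = 60 µM geldanamycin wells; inhibitors lower the luminescence because luciferase stays unfolded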
HSF1 inh – HSF1 inhibitors in luciferase reporter cells, primary screen, cell-based, NIH3T3, luminescence. activity change, negative = inhibition, % at 7.5 µM (by protocol). NIH3T3-HGL HSE-luciferase, MG132-induced, luminescence 8 h; hits give low values. actives 0.77% (n = 300,000);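 active = more than half of replicate wells show activity change below -50%, luminescence cut by over half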;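 note: luciferase reports HSF-1 transcriptional activity via heat shock element; 0% = median of DMSO wells and -100% = zero luminescence signal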
STAT1 blocker – STAT1 signaling inhibitors, primary screen, cell-based, HTS, luciferase reporter; NIH 3T3 STAT1-luciferase reporter, IFN-gamma, luminescence; inhibition, % at 5.5 µM; actives 0.35% (n = 200,000); AID 920, 2007;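 active = inhibition above a set limit, the mean inhibition across all tested compounds plus 3 SD, cut at about 34% in these data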;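 note: 0% = IFN-gamma with DMSO and 100% = IFN-gamma with 300 µM nifuroxazide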
TRAIL sens C8 – viability loss with TRAIL in NB7+C8 cells, primary screen, TRAIL sensitizer project, cell-based, ATPlite luminescence; inhibition (viability loss, TRAIL sensitization), % at 10 µM; actives 1% (n = 360,000);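 active = compounds causing at least 50% loss of cell viability in the single-dose screen, relative to plate controls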
PPC-1+TRAIL kill – compounds killing PPC-1 cancer cells with TRAIL present, primary screen, TRAIL potentiator project, ATPLite luminescence, uHTS. PPC-1 cells + TRAIL, ATPLite viability luminescence. cell killing (% activity), % at 4 µM or 5 µM. actives 0.41% (n = 220,000). AID 1443, 2008;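 active = cell killing above 50% in the first pass at 4 µM, then a duplicate retest at 5 µM averaging 50% or more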;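 note: plate controls were cells with TRAIL plus DMSO for no effect and medium-only wells lacking cells for full effect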
STAT3 inh-2 – STAT3 reporter inhibitors, retest of hits, confirmation, U3A cells, luciferase, luminescence; shares compounds with STAT3 inh-1; IL-6 STAT3 luciferase reporter; cell line lacks STAT1; inhibition, % at 5.7 µM; actives 45% (n = 1,200);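 active = inhibition above the hit cutoff computed for the primary STAT3 screen, cut at about 44% in these data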;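 note: 0% = IL-6 plus DMSO and 100% = IL-6 plus nifuroxazide control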
NFkB inh 2 – NF-kB reporter inhibitors in human cells, confirmation, counter-screen for STAT3 inhibitor project, cell-based, HEK293T, luciferase, TNF-alpha stimulus; inhibition, % at 5.7 µM; actives 36% (n = 1,200); shares compounds with STAT3 inh-1; AID 1308, 2008; TNF-alpha induced;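 active = inhibition above the mean of solvent-only control wells plus 3 SD, cutoff set per campaign, cut at about 13% in these data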;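 note: 0% = TNF-alpha with DMSO and 100% = TNF-alpha with MG high control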
STAT1 inh STAT3c – STAT1 reporter inhibitors, IFN-gamma induced, confirmation, counter-screen for STAT3 inhibitor project, cell-based, NIH 3T3, luciferase luminescence; inhibition, % at 5.7 µM; shares compounds with STAT3 inh-1; actives 27% (n = 1,200); NIH 3T3 STAT1-luciferase reporter; AID 1317, 2008;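 active = inhibition above the mean plus 3 SD of solvent-only control wells, limit set per screening run, cut at about 16% in these data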;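 note: 0% = DMSO with IFN-gamma and 100% = nifuroxazide control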
Starred values were filed as active, the others as inactive; · = not tested or not shown.

SMILES | STAT3 inh-1 | HSP90 inh | HSF1 inh | STAT1 blocker | TRAIL sens C8 | PPC-1+TRAIL kill | STAT3 inh-2 | NFkB inh 2 | STAT1 inh STAT3c
COc1ccc(C2=Nc3ccccc3N(C(=O)c3cnccn3)C2C(=O)NC2CCCC2)cc1 (stereo not given) | · | · | · | · | -15 | · | · | · | ·
CS(=O)(=O)c1cnc(-c2ccccc2)nc1Sc1ccc(F)cc1 | · | -3 | 7 | · | -16 | · | · | · | ·
Cc1ccnc(SCC(=O)Nc2sc3c(c2C#N)CCCC3)n1 | 72* | 0 | 2 | 15 | 5 | 8 | 57* | 15* | 17*
Cc1ccc(NC(=O)Nn2cnnc2)cc1Cl | · | -8 | 6 | · | 0 | · | · | · | ·
Cc1c(-c2ccc(Cl)cc2)[n+](=O)c2c(n1[O-])CCCC2 | · | -3 | 7 | · | 23 | -1 | · | · | ·
COc1ccc(Cc2c(C3CCCCC3)nc3c(C)cc(Br)cn23)c(C)c1 | · | · | · | · | 1 | · | · | · | ·
O=C(c1ccc(Cl)cc1)N1CCCCC(Sc2nnc(-c3ccc4c(c3)OCO4)o2)C1=O (stereo not given) | 98* | 31* | -18 | 14 | 69* | 48 | 85* | 70* | 40*
COc1ccc(NC(=O)C2(C)CCN2Cc2cccc(OC)c2OC)cc1OC (stereo not given) | · | · | · | · | -4 | · | · | · | ·
CCCC(=O)N1CCC1(C)C(=O)NS(=O)(=O)c1ccc(C(C)(C)C)cc1 (stereo not given) | · | · | · | · | -1 | · | · | · | ·
O=C1c2cccc3c([N+](=O)[O-])ccc(c23)C(=O)N1c1ccc(Cl)cn1 | -7 | 0 | 47 | -7 | 39 | 23 | · | · | ·
CC1(c2nnnn2-c2ccc3c(c2)OCCO3)CCC(=O)N1CCc1c[nH]c2ccccc12 (stereo not given) | · | · | · | · | 6 | · | · | · | ·
O=C(NCc1cccc(Cl)c1)c1cc(COc2ccc3ncccc3c2)on1 | 45* | 6 | 5 | 28 | 31 | 5 | 62* | 15* | 21*
CC1=C(C(=O)N(C(C)C)C(C)C)CC(CC(=O)NCCN2CCOCC2)C(=O)N1Cc1ccc(F)cc1 (stereo not given) | · | · | · | · | 8 | · | · | · | ·
Cc1cccc(Cn2c(NCCO)nc3c2c(=O)n(C)c(=O)n3C)c1 | 52* | 0 | -3 | 19 | 16 | 12 | 35 | 10 | 20*
CC(C)C(NC(=O)c1ccc(C(C)(C)C)cc1)C(=O)Nc1cccc(S(N)(=O)=O)c1 (stereo not given) | 44* | -1 | -7 | -12 | 7 | 17 | 10 | -2 | -3
Fc1ccc(CN2CCN(C(=S)NCCc3ccccc3)CC2)c(Cl)c1 | 4 | -4 | -3 | 0 | 4 | 6 | · | · | ·
O=C(Oc1ccccc1N1C(=O)C2CCCCC2C1=O)c1ccccc1 (stereo not given) | 68* | 3 | 12 | 12 | 5 | -1 | 46* | 4 | -16
COCCNC(=O)C1CCCN(Cc2ccc(C)cc2)CC1 (stereo not given) | · | · | · | · | 4 | · | · | · | ·
COc1cccc(C(=O)Nc2ccc(NC(=O)C3CCCCC3)nc2)c1 | · | -2 | 0 | · | -6 | · | · | · | ·
CCOC(=O)c1ccc(NC(=O)c2ccc(C)c(S(=O)(=O)N3CCOCC3)c2)cc1 | 72* | -3 | -6 | 8 | 70* | 10 | 69* | 22* | 14
Cc1cccc(C)c1NC(=O)N1CCN(c2nc3ccccc3s2)CC1 | 56* | -1 | -4 | 4 | 22 | 11 | 57* | 8 | 4
CCN(C1CCCCC1)S(=O)(=O)c1ccc(S(=O)(=O)NCc2ccncc2)cc1 | 62* | 4 | -1 | 21 | 18 | 20 | 43 | 15* | 25*
